Experimental data as given in PubChem BioAssay (NCATS).
Inconclusive results are not listed. Entries that show only a call come without a potency. Active and inactive are the calls of the source. Calls come from the whole dose curve; as a rule, active = well fitted curve in the direction sought with a large enough effect; inconclusive = small, poorly fitted or top-dose-only effect, or another doubt; inactive = no such curve, though single readings can be large; an effect the other way counts as inactive or inconclusive.

biological target: Calcium and integrin-binding protein 1 (Homo sapiens) (UniProt Q99828); experiment: Primary qHTS for Identification of Calcium Integrin Binding Protein 1 (CIB1) Competitor (AID 1508620); conditions: CIB1-GST / FITC-alphaIIb peptide fluorescence polarization; series mostly up to 57.7 µM;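 note: GST tagged CIB1 binding a fluorescein labelled alphaIIb integrin peptide tracer; top concentration of the series differs between compounds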
Summary of the method: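 Fluorescence polarization competition: GST-tagged CIB1 (1 uM final) preincubated with compound 15 min at room temperature, then FITC-labelled alphaIIb peptide (100 nM final) added. After 15 min at room temperature, polarization read at Ex 480/Em 540.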

Calcium and integrin-binding protein 1 (Homo sapiens), sequence (Q99828 whole entry, looked up): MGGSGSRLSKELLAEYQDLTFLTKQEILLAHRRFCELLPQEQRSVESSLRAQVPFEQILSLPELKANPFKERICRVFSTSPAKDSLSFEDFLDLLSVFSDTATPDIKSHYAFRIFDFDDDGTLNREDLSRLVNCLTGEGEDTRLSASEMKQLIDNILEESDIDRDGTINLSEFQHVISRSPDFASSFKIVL

Structure (SMILES) | outcome
CC1(C)CC/C(=C/c2ccc(Cl)cc2)C1(O)Cn1cncn1 (configuration not stated) | inactive
O=[N+]([O-])c1c(Cl)c(Cl)cc(Cl)c1Cl | inactive
CCCCOC(=O)c1ccccc1C(=O)OCc1ccccc1 | inactive
Cc1c(C(=O)Nc2cccc(C(F)(F)F)c2)cc(-c2ccccc2)n1CCCN1CCOCC1 | inactive
Cc1[nH]nc2ccc(-c3cncc(OC[C@@H](N)Cc4c[nH]c5ccccc45)c3)cc12 | inactive
C=CC(=O)NCNC(=O)C=C | inactive
O=C(O)CCCOc1ccc(Cl)cc1Cl | inactive
CCOC(=O)Nc1ccc(NCc2ccc(F)cc2)cc1N | inactive
O=S(=O)(O)C(F)(F)C(F)(F)C(F)(F)C(F)(F)C(F)(F)C(F)(F)C(F)(F)C(F)(F)F | inactive
COC(C)(C)CCCC(C)C/C=C/C(C)=C/C(=O)OC(C)C (configuration not stated) | inactive
CCCCCCCCCC(CC)c1ccc(S(=O)(=O)O)cc1 (configuration not stated) | inactive
O=[N+]([O-])c1ccc([As](=O)(O)O)cc1 | inactive
CCc1c(C(=O)C(N)=O)c2c(OCC(=O)O)cccc2n1Cc1ccccc1 | inactive
O=C(O)COc1nc(Cl)c(Cl)cc1Cl | inactive
CCN1CCN(C(=O)Cc2ccc(Nc3ncc(F)c(Nc4ccc(C(=O)Nc5ccccc5Cl)cc4)n3)cc2)CC1 | inactive
CC(C)(C)NC[C@H](O)c1ccc(O)cc1Cl | inactive
CCOP(=O)(NC(C)C)Oc1ccc(SC)c(C)c1 (configuration not stated) | inactive
OCCCBr | inactive
O=c1[nH]c2ccc(Cl)cc2c(N[C@@H]2CN3CCC2CC3)c1-c1nc2ccccc2[nH]1 | inactive
O=C(Oc1ccc([N+](=O)[O-])cc1)N1CCN(Cc2cccc(Oc3ccccc3)c2)CC1 | inactive

Structure (SMILES) | outcome
CC(=O)N(C)c1cccc(-c2ccnc3c(C(=O)c4cccs4)cnn23)c1 | inactive
c1cc2ccc3cccc4ccc(c1)c2c34 | inactive
Cc1ccccc1-n1c(Cn2ncc3c(N)ncnc32)nc2cccc(C)c2c1=O | inactive
ClC1=C(Cl)[C@]2(Cl)[C@@H]3[C@@H]4C[C@@H]([C@H]5O[C@@H]45)[C@@H]3[C@@]1(Cl)C2(Cl)Cl | inactive
COCC1(CO)C(=O)C2CCN1CC2 (configuration not stated) | inactive
O=C(O)CNC(=O)c1c(O)c2ccccc2n(Cc2ccccc2)c1=O | inactive
C=CCC1=C(C)C(OC(=O)C2C(C=C(C)C)C2(C)C)CC1=O (configuration not stated) | inactive
CCC1(CCC(C)C)C(=O)NC(=O)NC1=O | inactive
Nc1ccc(Sc2ccc(N)cc2)cc1 | inactive
CCOCCOC(C)=O | inactive
CC(C)N(CCNC(=O)CN1CCCC1=O)C(C)C | inactive
CC[N+]1(CCOC(=O)C(O)(c2ccccc2)c2ccccc2)CCCCC1 | inactive
CC(O)CN1CCN(CC(=O)[O-])CCN(CC(=O)[O-])CCN(CC(=O)[O-])CC1.[Gd+3] (configuration not stated) | inactive
COc1ccc(N(C(=O)Oc2c(C)cccc2C)c2ccnc(Nc3ccc(N4CCN(C)CC4)cc3)n2)c(OC)c1 | inactive
CCCCC(CC)COC(=O)c1ccccc1C(=O)OCC(CC)CCCC (configuration not stated) | inactive
O=C(Nc1ccncc1)C(=O)c1cn(Cc2ccc(Cl)cc2)c2ccccc12 | inactive
COCCOCCO | inactive
Cc1ccc(Cl)c(O)c1 | inactive
CC(=O)Nc1ccc(OC[C@](C)(O)C(=O)Nc2ccc([N+](=O)[O-])c(C(F)(F)F)c2)cc1 | inactive
CN(C)[C@@H]1C(=O)C(C(N)=O)=C(O)[C@@]2(O)C(=O)C3=C(O)c4c(O)cccc4[C@@](C)(O)[C@H]3[C@H](O)[C@@H]12 | inactive

system: not listed separately; experiment: Primary qHTS for small molecule stabilizers of the endoplasmic reticulum resident proteome: Secreted ER Calcium Modulated Protein (SERCaMP) assay (AID 1508630); conditions: SH-SY5Y GLuc-SERCaMP (Gaussia luciferase released on ER calcium loss) secretion, thapsigargin, luminescence; series mostly up to 38.4 µM
Summary of the method: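 GLuc-SERCaMP-expressing SH-SY5Y cells, pretreated 16 h with compound, are challenged with thapsigargin to empty ER calcium stores; after 4 h, coelenterazine is added directly to the medium and luminescence is imaged.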

Structure (SMILES) | Potency
Cc1c(C(=O)Nc2cccc(C(F)(F)F)c2)cc(-c2ccccc2)n1CCCN1CCOCC1 | inactive
Cc1[nH]nc2ccc(-c3cncc(OC[C@@H](N)Cc4c[nH]c5ccccc45)c3)cc12 | inactive
CCOC(=O)Nc1ccc(NCc2ccc(F)cc2)cc1N | inactive
O=S(=O)(O)C(F)(F)C(F)(F)C(F)(F)C(F)(F)C(F)(F)C(F)(F)C(F)(F)C(F)(F)F | inactive
CCCCCCCCCC(CC)c1ccc(S(=O)(=O)O)cc1 (configuration not stated) | inactive
CCc1c(C(=O)C(N)=O)c2c(OCC(=O)O)cccc2n1Cc1ccccc1 | inactive
CCN1CCN(C(=O)Cc2ccc(Nc3ncc(F)c(Nc4ccc(C(=O)Nc5ccccc5Cl)cc4)n3)cc2)CC1 | inactive
O=C(Oc1ccc([N+](=O)[O-])cc1)N1CCN(Cc2cccc(Oc3ccccc3)c2)CC1 | inactive
CC(=O)N(C)c1cccc(-c2ccnc3c(C(=O)c4cccs4)cnn23)c1 | inactive
Cc1ccccc1-n1c(Cn2ncc3c(N)ncnc32)nc2cccc(C)c2c1=O | inactive
COCC1(CO)C(=O)C2CCN1CC2 (configuration not stated) | inactive
Nc1ccc(Sc2ccc(N)cc2)cc1 | inactive
CC(C)N(CCNC(=O)CN1CCCC1=O)C(C)C | inactive
COc1ccc(N(C(=O)Oc2c(C)cccc2C)c2ccnc(Nc3ccc(N4CCN(C)CC4)cc3)n2)c(OC)c1 | inactive
O=C(Nc1ccncc1)C(=O)c1cn(Cc2ccc(Cl)cc2)c2ccccc12 | inactive
CC(=O)Nc1ccc(OC[C@](C)(O)C(=O)Nc2ccc([N+](=O)[O-])c(C(F)(F)F)c2)cc1 | inactive
CN(C)[C@@H]1C(=O)C(C(N)=O)=C(O)[C@@]2(O)C(=O)C3=C(O)c4c(O)cccc4[C@@](C)(O)[C@H]3[C@H](O)[C@@H]12 | inactive
